Here are results for 11 compounds from ChEMBL document CHEMBL3988442, “University of Dundee, Small-Polar-MMV Screening Library” (2021).

The structures appear in SMILES notation. For some of these results: Potency and affinity values are given separately.

Common to all, as to parameters: scale not given: direction of the effect not stated beside the values
Assay [1] concerns the target Protein translocase subunit SecA (Escherichia coli (strain K12)) (UniProt P10408). The experiment in a line: Assay to Identify E. coli SecA ATPase Inhibitors. Type of assay: functional. The conditions noted are these: 30 µM.
Assay [2] addresses T1, Ubiquitin-activating enzyme e1, putative (Leishmania donovani (strain BPK282A1)) (UniProt E9BSI1).
T1 sequence (whole entry): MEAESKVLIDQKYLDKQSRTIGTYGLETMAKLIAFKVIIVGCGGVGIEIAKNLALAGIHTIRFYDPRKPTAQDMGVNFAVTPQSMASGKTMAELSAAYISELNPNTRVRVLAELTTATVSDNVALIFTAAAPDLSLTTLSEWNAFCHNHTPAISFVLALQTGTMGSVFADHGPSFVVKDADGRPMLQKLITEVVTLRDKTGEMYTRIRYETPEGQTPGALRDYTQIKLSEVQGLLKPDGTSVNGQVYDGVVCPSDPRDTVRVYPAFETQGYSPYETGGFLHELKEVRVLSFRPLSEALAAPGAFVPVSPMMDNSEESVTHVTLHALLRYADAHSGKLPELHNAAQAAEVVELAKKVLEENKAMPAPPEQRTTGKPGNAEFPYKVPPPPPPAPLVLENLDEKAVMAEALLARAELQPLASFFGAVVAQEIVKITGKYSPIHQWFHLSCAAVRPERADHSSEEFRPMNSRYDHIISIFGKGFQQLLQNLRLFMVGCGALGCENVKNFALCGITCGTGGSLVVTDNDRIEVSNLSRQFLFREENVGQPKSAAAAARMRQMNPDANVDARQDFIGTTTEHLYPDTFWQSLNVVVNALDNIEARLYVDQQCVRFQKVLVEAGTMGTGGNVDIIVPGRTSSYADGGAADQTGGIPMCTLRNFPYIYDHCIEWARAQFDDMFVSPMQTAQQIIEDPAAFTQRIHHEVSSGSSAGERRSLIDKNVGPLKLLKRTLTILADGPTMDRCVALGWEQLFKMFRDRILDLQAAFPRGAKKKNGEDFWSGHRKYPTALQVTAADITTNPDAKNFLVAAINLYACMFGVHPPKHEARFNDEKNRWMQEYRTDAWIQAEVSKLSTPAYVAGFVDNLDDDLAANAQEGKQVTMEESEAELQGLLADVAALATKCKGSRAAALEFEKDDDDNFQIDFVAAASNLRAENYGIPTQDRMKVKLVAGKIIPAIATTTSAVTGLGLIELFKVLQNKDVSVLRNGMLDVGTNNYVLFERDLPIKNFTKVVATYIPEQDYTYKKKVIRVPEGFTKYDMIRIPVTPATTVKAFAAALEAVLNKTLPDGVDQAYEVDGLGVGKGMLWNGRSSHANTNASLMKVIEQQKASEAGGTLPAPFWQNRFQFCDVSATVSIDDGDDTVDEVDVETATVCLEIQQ
The experiment in a line: Leishmania donovani Ubiquitin Activating Enzyme (LdE1). Format: functional. The conditions noted are these: 30 µM.

The target in assay [3] is AMP-activated protein kinase, AMPK (Homo sapiens) (UniProt P54646+O43741+P54619+Q9UGJ0+Q9Y478+Q13131+Q9UGI9). Nature of the assay: AMP-dependent Kinase enzyme assay. An in vitro enzyme assay that detects ADP turnover that is directly proportional to AMPK activity. This uses naive AMPK that is activated during the assay with MK-8722. Type of assay: functional. The settings on record: 30 µM.

For assay [4], the target named is Sialic acid-binding Ig-like lectin 9 (Homo sapiens) (UniProt Q9Y336). Nature of the assay: Hs-Siglec9 ALPHAscreen SOP 20170721. The settings on record: 10 µM. For orientation: Alpha assays give light when donor and acceptor beads are brought close together.
Sialic acid-binding Ig-like lectin 9 (Homo sapiens), sequence (Q9Y336 whole entry): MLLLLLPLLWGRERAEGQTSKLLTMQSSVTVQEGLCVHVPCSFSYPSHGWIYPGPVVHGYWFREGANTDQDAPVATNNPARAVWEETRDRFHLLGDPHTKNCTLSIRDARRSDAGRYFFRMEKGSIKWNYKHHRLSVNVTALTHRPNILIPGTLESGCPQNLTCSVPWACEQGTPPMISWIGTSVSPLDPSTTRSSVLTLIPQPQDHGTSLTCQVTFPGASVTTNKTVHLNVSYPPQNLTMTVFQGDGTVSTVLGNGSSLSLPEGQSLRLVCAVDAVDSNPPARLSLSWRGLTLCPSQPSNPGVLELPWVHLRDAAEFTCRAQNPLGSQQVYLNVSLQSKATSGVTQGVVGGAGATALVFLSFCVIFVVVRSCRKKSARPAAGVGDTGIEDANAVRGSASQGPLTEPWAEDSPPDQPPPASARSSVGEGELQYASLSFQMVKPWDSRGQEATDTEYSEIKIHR
For the next assay, the system named is Trypanosoma cruzi. Nature of the assay: Trypanosoma cruzi phosphomannomutase and mannose-1-phosphate guanylyltransferase assay. Type of assay: functional. The settings on record: 10 µM.
In assay [5] the target is T2, Arginase-2, mitochondrial (Homo sapiens) (UniProt P78540).
T2 sequence (whole entry): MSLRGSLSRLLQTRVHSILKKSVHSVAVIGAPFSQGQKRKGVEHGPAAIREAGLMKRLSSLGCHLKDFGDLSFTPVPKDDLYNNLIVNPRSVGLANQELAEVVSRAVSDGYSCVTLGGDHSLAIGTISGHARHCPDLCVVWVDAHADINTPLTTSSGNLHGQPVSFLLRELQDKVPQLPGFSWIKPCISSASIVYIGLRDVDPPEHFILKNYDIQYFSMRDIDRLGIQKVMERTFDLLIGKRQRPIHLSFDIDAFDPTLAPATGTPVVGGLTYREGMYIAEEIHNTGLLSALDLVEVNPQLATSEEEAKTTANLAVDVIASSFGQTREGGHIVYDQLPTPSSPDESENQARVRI
The experiment in a line: in vitro enzyme assay to detect the production of urea directly proportional to the activity of Arginase II. Further: in the data most compounds retested in dose-response had high values. Type of assay: functional. The conditions noted are these: 33.3 µM.

Assay [6] has as its target T3, Proteasome subunit beta (Trypanosoma cruzi) (UniProt O96673).
T3 sequence (whole entry): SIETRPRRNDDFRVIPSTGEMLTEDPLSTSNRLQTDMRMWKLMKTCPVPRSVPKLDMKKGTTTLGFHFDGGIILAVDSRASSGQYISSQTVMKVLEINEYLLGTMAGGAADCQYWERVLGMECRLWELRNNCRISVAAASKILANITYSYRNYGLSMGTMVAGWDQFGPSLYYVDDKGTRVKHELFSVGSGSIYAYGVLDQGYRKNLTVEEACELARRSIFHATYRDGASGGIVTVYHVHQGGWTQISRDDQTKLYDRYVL
Nature of the assay: Trypanosoma cruzi proteasome chymotrypsin-like activity (TcProtChymo) assay. Further: in the data most compounds retested in dose-response had high values. Format: functional. The settings on record: 9.37 µM.

For a further assay, the species on record is Homo sapiens. The experiment in a line: To identify inhibition of the IFN signalling (Jak-Stat) pathway via expression of an eGFP reporter gene under the control of an IFN-stimulated response element (ISRE) containing MxA promoter. Format: functional. The settings on record: 30 µM. Background: A reporter such as luciferase makes a cellular process visible.

Assay [7] addresses T4, Tyrosyl-tRNA synthetase, putative (Trypanosoma cruzi (strain CL Brener)) (UniProt Q4DSP6).
T4 sequence (whole entry): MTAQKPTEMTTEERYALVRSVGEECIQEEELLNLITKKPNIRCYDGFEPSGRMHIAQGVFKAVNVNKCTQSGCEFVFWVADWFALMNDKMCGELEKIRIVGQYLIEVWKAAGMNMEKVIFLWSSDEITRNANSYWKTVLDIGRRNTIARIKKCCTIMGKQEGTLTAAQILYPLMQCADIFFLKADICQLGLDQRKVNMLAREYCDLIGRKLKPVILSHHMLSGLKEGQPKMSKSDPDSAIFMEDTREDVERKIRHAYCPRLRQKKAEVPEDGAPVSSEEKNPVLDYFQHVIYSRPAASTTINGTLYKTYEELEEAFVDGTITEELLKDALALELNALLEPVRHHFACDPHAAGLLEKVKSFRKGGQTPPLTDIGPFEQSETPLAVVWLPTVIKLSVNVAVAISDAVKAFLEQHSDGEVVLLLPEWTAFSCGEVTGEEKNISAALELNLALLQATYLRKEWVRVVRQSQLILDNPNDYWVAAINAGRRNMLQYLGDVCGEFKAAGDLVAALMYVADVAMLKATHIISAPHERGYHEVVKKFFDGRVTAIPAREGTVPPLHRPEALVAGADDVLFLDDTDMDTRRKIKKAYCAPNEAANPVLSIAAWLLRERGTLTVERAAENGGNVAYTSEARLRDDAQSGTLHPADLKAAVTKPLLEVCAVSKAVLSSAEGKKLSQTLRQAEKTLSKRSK
The experiment in a line: Trypanosoma cruzi tyrosyl tRNA synthetase (TcYRS) _High Tyrosine SOP. Further: in the data most compounds retested in dose-response had high values. The settings on record: 30 µM. Type of assay: functional.

For assay [8], the target named is T4, Tyrosyl-tRNA synthetase, putative (Trypanosoma cruzi (strain CL Brener)). The experiment in a line: Trypanosoma cruzi tyrosyl tRNA synthetase (TcYRS) SOP. Type of assay: functional. The settings on record: 30 µM.
For assay [9], the target named is Chromo domain-containing protein 1 (Saccharomyces cerevisiae (strain ATCC 204508 / S288c) (Baker's yeast)) (UniProt P32657). The experiment in a line: ScCHD-1 Enzyme Inhibition Assay. Further: in the data most compounds retested in dose-response had high values. Type of assay: functional. The settings on record: 30 µM.
Chromo domain-containing protein 1 (Saccharomyces cerevisiae (strain ATCC 204508 / S288c) (Baker's yeast)), sequence (P32657 whole entry, the tested form may be a part): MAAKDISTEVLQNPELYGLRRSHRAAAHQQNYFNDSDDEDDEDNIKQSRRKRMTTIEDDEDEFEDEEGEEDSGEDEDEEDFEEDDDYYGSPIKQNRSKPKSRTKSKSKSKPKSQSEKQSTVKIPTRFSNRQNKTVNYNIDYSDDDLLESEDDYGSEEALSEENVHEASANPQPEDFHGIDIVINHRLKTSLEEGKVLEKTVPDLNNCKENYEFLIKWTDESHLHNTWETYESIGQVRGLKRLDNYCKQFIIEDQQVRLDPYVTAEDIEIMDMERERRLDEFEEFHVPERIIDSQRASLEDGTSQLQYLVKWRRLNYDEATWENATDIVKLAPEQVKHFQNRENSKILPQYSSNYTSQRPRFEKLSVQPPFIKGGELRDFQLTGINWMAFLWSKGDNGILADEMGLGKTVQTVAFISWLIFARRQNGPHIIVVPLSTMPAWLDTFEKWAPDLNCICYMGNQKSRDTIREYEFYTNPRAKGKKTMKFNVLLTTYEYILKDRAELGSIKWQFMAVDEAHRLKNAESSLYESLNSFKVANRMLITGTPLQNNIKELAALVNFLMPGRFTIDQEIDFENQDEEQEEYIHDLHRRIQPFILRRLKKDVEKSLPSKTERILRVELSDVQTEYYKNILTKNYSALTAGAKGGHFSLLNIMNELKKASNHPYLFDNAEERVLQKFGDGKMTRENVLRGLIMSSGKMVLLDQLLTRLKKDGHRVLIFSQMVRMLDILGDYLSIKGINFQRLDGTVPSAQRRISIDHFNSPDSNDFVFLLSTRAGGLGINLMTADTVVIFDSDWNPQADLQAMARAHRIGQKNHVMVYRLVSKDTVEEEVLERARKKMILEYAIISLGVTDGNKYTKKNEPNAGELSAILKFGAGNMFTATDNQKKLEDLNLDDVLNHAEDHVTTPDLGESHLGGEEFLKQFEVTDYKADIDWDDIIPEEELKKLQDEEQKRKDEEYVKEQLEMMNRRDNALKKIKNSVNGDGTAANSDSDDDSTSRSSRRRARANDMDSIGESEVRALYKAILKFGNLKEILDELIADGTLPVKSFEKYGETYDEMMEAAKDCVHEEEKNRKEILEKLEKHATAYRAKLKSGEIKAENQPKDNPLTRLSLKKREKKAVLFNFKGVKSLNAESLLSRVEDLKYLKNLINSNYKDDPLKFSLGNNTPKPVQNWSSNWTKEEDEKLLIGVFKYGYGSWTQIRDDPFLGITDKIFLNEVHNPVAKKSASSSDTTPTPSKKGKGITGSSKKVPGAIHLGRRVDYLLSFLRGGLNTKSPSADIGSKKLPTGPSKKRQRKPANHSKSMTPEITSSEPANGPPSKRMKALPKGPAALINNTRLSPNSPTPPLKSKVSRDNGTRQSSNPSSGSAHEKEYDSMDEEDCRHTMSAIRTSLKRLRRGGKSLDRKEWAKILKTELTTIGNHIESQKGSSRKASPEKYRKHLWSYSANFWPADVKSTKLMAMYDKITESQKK

Protein translocase subunit SecA (Escherichia coli (strain K12)), sequence (P10408 whole entry): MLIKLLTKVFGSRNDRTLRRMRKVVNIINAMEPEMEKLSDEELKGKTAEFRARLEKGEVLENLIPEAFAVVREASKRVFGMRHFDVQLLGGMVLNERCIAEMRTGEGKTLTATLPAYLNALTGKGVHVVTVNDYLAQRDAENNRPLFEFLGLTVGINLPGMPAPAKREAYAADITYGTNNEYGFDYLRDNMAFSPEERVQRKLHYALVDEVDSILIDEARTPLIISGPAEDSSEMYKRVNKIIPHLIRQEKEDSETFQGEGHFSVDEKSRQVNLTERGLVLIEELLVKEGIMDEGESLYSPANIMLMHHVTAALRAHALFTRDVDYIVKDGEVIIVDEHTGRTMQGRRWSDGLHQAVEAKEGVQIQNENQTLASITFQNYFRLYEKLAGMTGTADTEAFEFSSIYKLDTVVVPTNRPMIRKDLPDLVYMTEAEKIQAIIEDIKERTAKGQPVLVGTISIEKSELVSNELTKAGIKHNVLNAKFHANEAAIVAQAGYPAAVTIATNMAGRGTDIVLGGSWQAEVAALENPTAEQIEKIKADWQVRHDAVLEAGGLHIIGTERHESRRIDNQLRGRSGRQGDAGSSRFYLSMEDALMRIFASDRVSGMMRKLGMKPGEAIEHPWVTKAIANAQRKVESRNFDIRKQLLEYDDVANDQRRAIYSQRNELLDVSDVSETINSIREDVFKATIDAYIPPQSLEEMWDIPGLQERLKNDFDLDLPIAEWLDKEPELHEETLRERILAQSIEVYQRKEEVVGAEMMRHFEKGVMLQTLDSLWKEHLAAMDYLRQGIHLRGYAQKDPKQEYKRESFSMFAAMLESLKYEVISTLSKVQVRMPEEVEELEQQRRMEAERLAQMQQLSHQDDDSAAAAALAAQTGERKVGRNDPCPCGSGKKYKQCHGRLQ

Take `N#Cc1ccc(CN2CCN(C(=O)c3cc(C4CC4)[nH]n3)CC2)cc1`: the Percent Effect in assay [1] was -4.3%; in assay [2], 21.6%; in [3], -5.26%; in [4] it was 14.7%; in the assay with Trypanosoma cruzi it was 4.74%; in [5], -3.51%. Besides, the Percent Effect in assay [6] was 5.21%; in the assay filed under Homo sapiens, 23.8%; in assay [7] it was 7.92%; in [8], 18.3%; in assay [9] it was -4.6%.

As to `Cc1n[nH]c(C2CN(C(=O)c3cnc[nH]3)CCO2)n1` (stereo unspecified), the Percent Effect in assay [1] was -2.98%; in assay [2], 7.79%; in assay [3], 4.4%; in assay [4], 7.68%; in the assay on Trypanosoma cruzi it was 3.62%; in assay [5], -1.05%. For the same compound, the Percent Effect is 12.8% in assay [6]; -9.06% in the assay listed under Homo sapiens; 5.71% in assay [7]; 21.2% in assay [8]; -19.1% in [9].

Regarding `CCC(C)[C@H](NC(=O)c1cc(Br)ccc1-n1cnnn1)C(=O)OC` (stereo partly specified), the Percent Effect was -3% in assay [1]; -1.33% in [2]; -6.14% in assay [3]; -6.61% in [4]; -2.36% in the assay on Trypanosoma cruzi; -11.1% in assay [5]. The Percent Effect in assay [6] is 2.03%; in the assay listed under Homo sapiens, -0.401%; in assay [7], -19.1%; in assay [8], -17.9%; in assay [9] it was 0.0287%.

For the compound `CCCc1nc(CN2CCN(Cc3noc(CCC)n3)CC2)no1`, the Percent Effect in assay [1] is -5.83%; in [2], 13.9%; in assay [3], -4.71%; in assay [4], 0.206%; in the assay on Trypanosoma cruzi it was -0.718%; in assay [5], -8.39%. Also, the Percent Effect in assay [6] is 10.5%; in the assay listed under Homo sapiens, 7.72%; in assay [7], 11.5%; in assay [8], 17.7%; in [9], -33.6%.

With `COc1cccc(N2CCN(Cc3ccc(NC(C)=O)cc3)CC2=O)c1`, the Percent Effect in [1] was -2.84%; in assay [2] it was 18.1%; in [3], -5.61%; in [4], 20.1%; in the assay on Trypanosoma cruzi it was 6.51%; in [5], 10.2%. The Percent Effect in [6] is 11.6%; in the assay filed under Homo sapiens, 4.1%; in assay [7], 4.21%; in assay [8], 15.4%; in assay [9], -2.22%.

As to `CC(=O)N1CCC(Cc2cnc(-c3c(C)n[nH]c3C)cn2)C1` (stereo unspecified), the Percent Effect was -5.08% in assay [1]; 0% in [2]; 10% in [3]; -2.02% in assay [4]; 1.97% with Trypanosoma cruzi; 0.233% in assay [5]. Also, the Percent Effect was 4.67% in [6]; -10.8% in the assay listed under Homo sapiens; 3.19% in [7]; 1.28% in [8]; 0.0811% in [9].

Regarding `Cc1nc(C)n(C2CCCN(C(=O)CCCOc3ccccc3)C2)n1` (stereo unspecified), the Percent Effect was -1.32% in [1]; 0% in assay [2]; 6.84% in assay [3]; 4.93% in assay [4]; 1.5% with Trypanosoma cruzi; -2.85% in [5]. Also, the Percent Effect in assay [6] is -1.18%; in the assay listed under Homo sapiens, -22.8%; in assay [7] it was 2.91%; in assay [8], 9.76%; in [9], -5.8%.

Turning to `NC(=O)c1ccc(CN2CCCC(O)C2)cc1` (stereo unspecified), the Percent Effect in assay [1] is -2.93%; in assay [2], 13.5%; in [3], -3.22%; in assay [4], -5.21%; in the assay on Trypanosoma cruzi it was 4.69%; in [5] it was 37.5%. The Percent Effect is 17.2% in [6]; 0.641% in the assay listed under Homo sapiens; 5.94% in assay [7]; 15.8% in [8]; -0.618% in [9].

Turning to `Cc1cc(NC(=O)CN2CCc3nn(C)c(=O)cc3C2)on1`, the Percent Effect in assay [1] is -3.81%; in [2], 6.94%; in assay [3], -63.3%; in assay [4], -0.594%; in the assay on Trypanosoma cruzi, -1.46%; in [5], 7.06%. Further, the Percent Effect in assay [6] is 13.9%; in the assay filed under Homo sapiens, 0.181%; in [7], -6.32%; in assay [8], -5.13%; in assay [9], -4.24%.

`Cc1cc(C)nc(CCNC(=O)[C@H]2CNC[C@@H](C(=O)N3CCCC3)C2)n1`: the Percent Effect is -5% in assay [1]; 0% in [2]; 2.23% in [3]; -0.778% in assay [4]; -8.33% in the assay with Trypanosoma cruzi; -5.59% in assay [5]. Moreover, the Percent Effect in assay [6] is 5.91%; in the assay filed under Homo sapiens, 29.4%; in [7], 2.08%; in assay [8] it was 3.7%; in [9], -3.88%.

For `CCOCC1CN(Cc2ccoc2)Cc2ncn(CC3CC3)c21` (stereo unspecified), the Percent Effect in assay [1] was -8.23%; in assay [2] it was -2.7%; in assay [3] it was 0.834%; in assay [4] it was 4.02%; in the assay with Trypanosoma cruzi, -2.34%; in [5], -0.833%. The Percent Effect in [6] was 10.1%; in the assay listed under Homo sapiens, 3.58%; in assay [7], 4.95%; in assay [8], -1.22%; in assay [9], -0.436%.
